Changes are numbered by the printed parent chain.

Holding throughout (assay): PBM; 200 nM protein, PBS
What all share (details): dsDNA, one strand shown

Assay [1] deals with HOXA2 (Homo sapiens, UniProt O43364 129-215, R185T).
Assay [2] addresses HOXA2 (Homo sapiens, UniProt O43364 129-215, R185K).
Assay [3] concerns the target HOXA2 (Homo sapiens, UniProt O43364 129-215, Y150S).
Assay [4] addresses HOXA4 (Homo sapiens, UniProt Q00056 201-287, W262F).
Assay [5] has as its target HOXA2 (Homo sapiens, UniProt O43364 129-215).
In assay [6] the target is HOXA4 (Homo sapiens, UniProt Q00056 201-287, R217L).
Chain of HOXA4 (Homo sapiens, UniProt Q00056 201-287, R217L) (Q00056 201-287 R217L): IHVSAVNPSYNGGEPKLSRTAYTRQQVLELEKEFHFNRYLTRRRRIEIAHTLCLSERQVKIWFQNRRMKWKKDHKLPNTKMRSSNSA
Assay [7] has as its target HOXA4 (Homo sapiens, UniProt Q00056 201-287).
In assay [8] the target is ALX3 (Homo sapiens, UniProt O95076 139-225, N203Q).
Chain of ALX3 (Homo sapiens, UniProt O95076 139-225, N203Q) (O95076 139-225 N203Q): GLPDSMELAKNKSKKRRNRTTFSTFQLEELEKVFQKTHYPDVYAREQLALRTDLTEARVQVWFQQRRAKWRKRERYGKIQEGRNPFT
Assay [9] deals with ALX3 (Homo sapiens, UniProt O95076 139-225).
Chain of ALX3 (Homo sapiens, UniProt O95076 139-225) (O95076 139-225): as the sequence (O95076 139-225 N203Q) above, with Q65N counted along it
Assay [10] addresses ALX3 (Homo sapiens, UniProt O95076 139-225, N203S).
Assay [11] concerns the target T1, NKX2-6 (Homo sapiens, UniProt A6NCS4 118-204).
T1 sequence: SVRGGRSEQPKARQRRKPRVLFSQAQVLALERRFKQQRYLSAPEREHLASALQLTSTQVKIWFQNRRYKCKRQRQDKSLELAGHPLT

In assay [12] the target is T2, NKX2-6 (Homo sapiens, UniProt A6NCS4 118-204, F151L).
T2 sequence: T1 sequence with F34L

Assay [13] deals with HOXD13 (Homo sapiens, UniProt P35453 263-343).
Chain of HOXD13 (Homo sapiens, UniProt P35453 263-343) (P35453 263-343): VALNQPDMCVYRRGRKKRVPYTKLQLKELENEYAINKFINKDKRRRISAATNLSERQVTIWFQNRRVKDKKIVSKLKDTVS
Assay [14] has as its target HOXD13 (Homo sapiens, UniProt P35453 263-343, T313A).
Assay [15] concerns the target MSX2 (Homo sapiens, UniProt P35548 130-214).
Assay [16] deals with MSX2 (Homo sapiens, UniProt P35548 130-214, F161Y).
Chain of MSX2 (Homo sapiens, UniProt P35548 130-214, F161Y) (P35548 130-214 F161Y): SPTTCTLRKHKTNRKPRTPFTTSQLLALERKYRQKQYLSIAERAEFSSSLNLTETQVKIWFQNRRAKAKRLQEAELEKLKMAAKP
Assay [17] has as its target T3, SIX6 (Homo sapiens, UniProt O95475 114-200, T139Q).
T3 sequence: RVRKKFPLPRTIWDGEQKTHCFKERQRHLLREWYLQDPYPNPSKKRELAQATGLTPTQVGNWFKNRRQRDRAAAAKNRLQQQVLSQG

For assay [18], the target named is T4, NKX2-6 (Homo sapiens, UniProt A6NCS4 118-204, R150C).
T4 sequence: T1 sequence with R33C

Assay [19] has as its target HOXB9 (Homo sapiens, UniProt P17482 171-250).
Assay [20] deals with HOXB9 (Homo sapiens, UniProt P17482 171-250, R186Q).
Chain of HOXB9 (Homo sapiens, UniProt P17482 171-250, R186Q) (P17482 171-250 R186Q): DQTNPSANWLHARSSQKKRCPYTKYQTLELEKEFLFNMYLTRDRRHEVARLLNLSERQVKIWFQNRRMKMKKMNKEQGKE
For assay [21], the target named is HOXB6 (Homo sapiens, UniProt P17509 132-218).
Chain of HOXB6 (P17509 132-218): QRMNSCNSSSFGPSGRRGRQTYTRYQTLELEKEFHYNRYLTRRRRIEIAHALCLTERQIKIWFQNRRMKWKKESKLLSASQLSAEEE
Assay [22] has as its target CRX (Homo sapiens, UniProt O43186 26-111, R41L).

Chain of HOXA2 (Homo sapiens, UniProt O43364 129-215) (O43364 129-215): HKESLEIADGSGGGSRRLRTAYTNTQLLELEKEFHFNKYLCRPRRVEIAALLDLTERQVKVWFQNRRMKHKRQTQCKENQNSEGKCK
Chain of HOXA2 (Homo sapiens, UniProt O43364 129-215, Y150S) (O43364 129-215 Y150S): as the sequence (O43364 129-215) above, with Y22S counted along it
Chain of HOXB9 (Homo sapiens, UniProt P17482 171-250) (P17482 171-250): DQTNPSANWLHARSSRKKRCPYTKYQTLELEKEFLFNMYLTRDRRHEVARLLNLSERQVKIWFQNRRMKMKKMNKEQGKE
Chain of HOXA2 (Homo sapiens, UniProt O43364 129-215, R185K) (O43364 129-215 R185K): as the sequence (O43364 129-215) above, with R57K counted along it
Chain of HOXA2 (Homo sapiens, UniProt O43364 129-215, R185T) (O43364 129-215 R185T): as the sequence (O43364 129-215) above, with R57T counted along it
Chain of MSX2 (Homo sapiens, UniProt P35548 130-214) (P35548 130-214): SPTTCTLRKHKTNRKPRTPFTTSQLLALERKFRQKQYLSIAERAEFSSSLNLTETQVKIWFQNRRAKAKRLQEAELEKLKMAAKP
Chain of CRX (O43186 26-111 R41L): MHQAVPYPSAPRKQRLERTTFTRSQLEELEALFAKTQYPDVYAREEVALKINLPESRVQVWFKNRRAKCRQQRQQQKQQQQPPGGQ
Chain of HOXA4 (Homo sapiens, UniProt Q00056 201-287) (Q00056 201-287): as the sequence (Q00056 201-287 R217L) above, with L17R counted along it
Chain of ALX3 (Homo sapiens, UniProt O95076 139-225, N203S) (O95076 139-225 N203S): as the sequence (O95076 139-225 N203Q) above, with Q65S counted along it
Chain of HOXA4 (Homo sapiens, UniProt Q00056 201-287, W262F) (Q00056 201-287 W262F): as the sequence (Q00056 201-287 R217L) above, with L17R, W62F counted along it
Chain of HOXD13 (Homo sapiens, UniProt P35453 263-343, T313A) (P35453 263-343 T313A): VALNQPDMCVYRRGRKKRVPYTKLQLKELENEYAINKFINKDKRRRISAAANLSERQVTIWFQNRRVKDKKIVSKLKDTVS

Consider CGTCATTA, for which the binding signal in assay [1] is 12.3 upbm affinity estimate (log intensity, higher = more binding, comparable within an allelic series); in [2], 13.2 upbm affinity estimate (log intensity, higher = more binding, comparable within an allelic series); in [3], 10.8 upbm affinity estimate (log intensity, higher = more binding, comparable within an allelic series); in assay [4] it was 11.4 upbm affinity estimate (log intensity, higher = more binding, comparable within an allelic series); in assay [5], 12.3 upbm affinity estimate (log intensity, higher = more binding, comparable within an allelic series).
For CCCCCGTC, the binding signal in [1] was 7.31 upbm affinity estimate (log intensity, higher = more binding, comparable within an allelic series); in assay [2] it was 10.2 upbm affinity estimate (log intensity, higher = more binding, comparable within an allelic series); in [3], 10.3 upbm affinity estimate (log intensity, higher = more binding, comparable within an allelic series); in [5] it was 7.2 upbm affinity estimate (log intensity, higher = more binding, comparable within an allelic series).
Regarding TACTTTAA, the binding signal in assay [1] was 9.67 upbm affinity estimate (log intensity, higher = more binding, comparable within an allelic series); in [2] it was 11.6 upbm affinity estimate (log intensity, higher = more binding, comparable within an allelic series); in assay [3] it was 10.8 upbm affinity estimate (log intensity, higher = more binding, comparable within an allelic series); in assay [5], 9.6 upbm affinity estimate (log intensity, higher = more binding, comparable within an allelic series).
For the sequence AAGGCCCC, the binding signal was 7.25 upbm affinity estimate (log intensity, higher = more binding, comparable within an allelic series) in assay [1]; 10.3 upbm affinity estimate (log intensity, higher = more binding, comparable within an allelic series) in [2]; 10.3 upbm affinity estimate (log intensity, higher = more binding, comparable within an allelic series) in assay [3]; 7.19 upbm affinity estimate (log intensity, higher = more binding, comparable within an allelic series) in [5].
With CGAGAGGC, the binding signal is 7.16 upbm affinity estimate (log intensity, higher = more binding, comparable within an allelic series) in assay [1]; 10.3 upbm affinity estimate (log intensity, higher = more binding, comparable within an allelic series) in assay [2]; 10.4 upbm affinity estimate (log intensity, higher = more binding, comparable within an allelic series) in assay [3]; 7.01 upbm affinity estimate (log intensity, higher = more binding, comparable within an allelic series) in assay [5].
In the case of CCCCCCCG, the binding signal in assay [1] was 6.93 upbm affinity estimate (log intensity, higher = more binding, comparable within an allelic series); in assay [2], 9.85 upbm affinity estimate (log intensity, higher = more binding, comparable within an allelic series); in assay [3], 10.2 upbm affinity estimate (log intensity, higher = more binding, comparable within an allelic series); in assay [5], 7.13 upbm affinity estimate (log intensity, higher = more binding, comparable within an allelic series).
With ACATTAGC, in [6], the binding signal is 10.8 upbm affinity estimate (log intensity, higher = more binding, comparable within an allelic series).
Regarding AAAAATAT, the binding signal is 10.8 upbm affinity estimate (log intensity, higher = more binding, comparable within an allelic series) in assay [6] and 11.1 upbm affinity estimate (log intensity, higher = more binding, comparable within an allelic series) in assay [7].
With ATATAGTA, in [8], the binding signal is 8.55 upbm affinity estimate (log intensity, higher = more binding, comparable within an allelic series).
Take AATGTGAA: the binding signal in assay [8] is 8.3 upbm affinity estimate (log intensity, higher = more binding, comparable within an allelic series); in assay [9], 9.35 upbm affinity estimate (log intensity, higher = more binding, comparable within an allelic series); in assay [10], 8.37 upbm affinity estimate (log intensity, higher = more binding, comparable within an allelic series).
Turning to CCTATTTA, the binding signal was 11.2 upbm affinity estimate (log intensity, higher = more binding, comparable within an allelic series) in assay [11] and 9.86 upbm affinity estimate (log intensity, higher = more binding, comparable within an allelic series) in assay [12].
On to TGTGTAAA, for which the binding signal in assay [13] is 11.1 upbm affinity estimate (log intensity, higher = more binding, comparable within an allelic series); in assay [14], 11 upbm affinity estimate (log intensity, higher = more binding, comparable within an allelic series).
As for CACACTAA, the binding signal in [15] is 10.8 upbm affinity estimate (log intensity, higher = more binding, comparable within an allelic series); in assay [16] it was 10.7 upbm affinity estimate (log intensity, higher = more binding, comparable within an allelic series).
For the sequence TAATAGTA, the binding signal in assay [15] is 11.7 upbm affinity estimate (log intensity, higher = more binding, comparable within an allelic series); in assay [16] it was 11.5 upbm affinity estimate (log intensity, higher = more binding, comparable within an allelic series).
Take AGATACCC: in assay [17], the binding signal was 11.2 upbm affinity estimate (log intensity, higher = more binding, comparable within an allelic series).
Turning to CAAGAGGG, in assay [18], the binding signal is 10.9 upbm affinity estimate (log intensity, higher = more binding, comparable within an allelic series).
On to AATACCAT, for which the binding signal in assay [19] was 9.98 upbm affinity estimate (log intensity, higher = more binding, comparable within an allelic series); in [20] it was 9.96 upbm affinity estimate (log intensity, higher = more binding, comparable within an allelic series); in assay [21] it was 10.3 upbm affinity estimate (log intensity, higher = more binding, comparable within an allelic series).
CGCCCCGC: the binding signal in assay [18] was 9.59 upbm affinity estimate (log intensity, higher = more binding, comparable within an allelic series).
Take CATAATCG: the binding signal in assay [19] was 10.5 upbm affinity estimate (log intensity, higher = more binding, comparable within an allelic series); in assay [20] it was 10.3 upbm affinity estimate (log intensity, higher = more binding, comparable within an allelic series).
Consider CCCTGCCA, for which, in assay [18], the binding signal is 9.63 upbm affinity estimate (log intensity, higher = more binding, comparable within an allelic series).
Turning to AGGTATCG, in assay [17], the binding signal was 11.1 upbm affinity estimate (log intensity, higher = more binding, comparable within an allelic series).
For the sequence TAAACTAA, the binding signal was 10.3 upbm affinity estimate (log intensity, higher = more binding, comparable within an allelic series) in [19] and 10.1 upbm affinity estimate (log intensity, higher = more binding, comparable within an allelic series) in assay [20].
As for CATTACTA, the binding signal is 10.6 upbm affinity estimate (log intensity, higher = more binding, comparable within an allelic series) in assay [19] and 10.5 upbm affinity estimate (log intensity, higher = more binding, comparable within an allelic series) in assay [20].
As to AATGCAAT, the binding signal in assay [19] was 10.3 upbm affinity estimate (log intensity, higher = more binding, comparable within an allelic series); in assay [20] it was 10.2 upbm affinity estimate (log intensity, higher = more binding, comparable within an allelic series).
Turning to AGGAATAA, the binding signal in assay [19] is 9.91 upbm affinity estimate (log intensity, higher = more binding, comparable within an allelic series); in assay [20] it was 9.78 upbm affinity estimate (log intensity, higher = more binding, comparable within an allelic series).
With AAAATACC, the binding signal in assay [19] was 9.6 upbm affinity estimate (log intensity, higher = more binding, comparable within an allelic series); in [20], 9.45 upbm affinity estimate (log intensity, higher = more binding, comparable within an allelic series).
Take AACCCATT: the binding signal is 10.5 upbm affinity estimate (log intensity, higher = more binding, comparable within an allelic series) in assay [19] and 10.4 upbm affinity estimate (log intensity, higher = more binding, comparable within an allelic series) in assay [20].
For the sequence AATACAAT, the binding signal is 10 upbm affinity estimate (log intensity, higher = more binding, comparable within an allelic series) in assay [19] and 9.98 upbm affinity estimate (log intensity, higher = more binding, comparable within an allelic series) in [20].
For the sequence CGGATCAC, in assay [17], the binding signal was 11.1 upbm affinity estimate (log intensity, higher = more binding, comparable within an allelic series).
Regarding ACATTACA, the binding signal in assay [19] was 10.6 upbm affinity estimate (log intensity, higher = more binding, comparable within an allelic series); in [20], 10.5 upbm affinity estimate (log intensity, higher = more binding, comparable within an allelic series).
Turning to AAACGGCC, the binding signal in [18] is 9.82 upbm affinity estimate (log intensity, higher = more binding, comparable within an allelic series).
In the case of ATATCTTC, the binding signal in [19] was 10 upbm affinity estimate (log intensity, higher = more binding, comparable within an allelic series); in [20], 9.91 upbm affinity estimate (log intensity, higher = more binding, comparable within an allelic series).
Turning to AAGATCAT, the binding signal in assay [19] was 9.78 upbm affinity estimate (log intensity, higher = more binding, comparable within an allelic series); in [20] it was 9.78 upbm affinity estimate (log intensity, higher = more binding, comparable within an allelic series).
As for AAGTAATC, the binding signal in assay [19] was 9.94 upbm affinity estimate (log intensity, higher = more binding, comparable within an allelic series); in assay [20] it was 9.94 upbm affinity estimate (log intensity, higher = more binding, comparable within an allelic series).
GGCGATAA: the binding signal in assay [19] was 10.4 upbm affinity estimate (log intensity, higher = more binding, comparable within an allelic series); in assay [20], 10.3 upbm affinity estimate (log intensity, higher = more binding, comparable within an allelic series).
On to CCATTTTC, for which the binding signal in [19] was 10.1 upbm affinity estimate (log intensity, higher = more binding, comparable within an allelic series); in assay [20], 10 upbm affinity estimate (log intensity, higher = more binding, comparable within an allelic series).
On to AACAAATA, for which the binding signal in assay [19] was 10.1 upbm affinity estimate (log intensity, higher = more binding, comparable within an allelic series); in assay [20] it was 9.97 upbm affinity estimate (log intensity, higher = more binding, comparable within an allelic series).
Take CTACTATA: the binding signal in [19] is 10.2 upbm affinity estimate (log intensity, higher = more binding, comparable within an allelic series); in [20], 10 upbm affinity estimate (log intensity, higher = more binding, comparable within an allelic series).
For the sequence CCCGCCAG, the binding signal in [18] is 9.62 upbm affinity estimate (log intensity, higher = more binding, comparable within an allelic series).
With AACATATG, the binding signal in assay [19] is 9.86 upbm affinity estimate (log intensity, higher = more binding, comparable within an allelic series); in [20], 9.84 upbm affinity estimate (log intensity, higher = more binding, comparable within an allelic series).
With AGGCTAAT, the binding signal in assay [19] is 9.89 upbm affinity estimate (log intensity, higher = more binding, comparable within an allelic series); in [20], 9.92 upbm affinity estimate (log intensity, higher = more binding, comparable within an allelic series).
ATTTAATC: the binding signal is 10.8 upbm affinity estimate (log intensity, higher = more binding, comparable within an allelic series) in assay [19]; 10.7 upbm affinity estimate (log intensity, higher = more binding, comparable within an allelic series) in [20]; 12.3 upbm affinity estimate (log intensity, higher = more binding, comparable within an allelic series) in assay [22].
With AGAAATTA, the binding signal is 10.7 upbm affinity estimate (log intensity, higher = more binding, comparable within an allelic series) in assay [19] and 10.5 upbm affinity estimate (log intensity, higher = more binding, comparable within an allelic series) in assay [20].
